Data from PubChem BioAssay (NCATS).
Records with an inconclusive call do not appear. Calls of active or inactive are those of the source. Calls come from the whole dose curve; as a rule, active = well fitted inhibition curve with a large enough effect; inconclusive = small, poorly fitted or top-dose-only effect; inactive = flat fitted curve, though single readings scatter.

Tests used:
Assay in all cases: qHTS profiling for inhibitors of Plasmodium falciparum proliferation (AID 504749); note: nearly all actives have a fitted effect of over 60% in size
Settings in all cases: P. falciparum in erythrocytes, SYBR Green DNA, 72 h; series mostly up to 28.7 µM
CP252 = test system: CP252
Method in brief: (§1)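 Fluorescence of SYBR Green-bound parasite DNA, read at 485/535 nm, served as the growth measure. Infected erythrocytes were cultured with compound 72 h; artemisinin (0.29 uM) and DMSO wells defined the normalization range.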

CP256 = test system: CP256
Method in brief: as §1

CP260 = test system: CP260
Method in brief: as §1

CP265 = test system: CP265
Method in brief: as §1

CP266 = test system: CP266
Method in brief: as §1

CP268 = test system: CP268
Method in brief: as §1

CP269 = test system: CP269
Method in brief: as §1

CP286 = test system: CP286
Method in brief: as §1

CP291 = test system: CP291
Method in brief: as §1

CP297 = test system: CP297
Method in brief: as §1

CP305 = test system: CP305
Method in brief: as §1

CP325 = test system: CP325
Method in brief: as §1

CP329 = test system: CP329
Method in brief: as §1

DFO2036 = test system: DFO2036
Method in brief: as §1

DIV14 = test system: DIV14
Method in brief: as §1

DIV17 = test system: DIV17
Method in brief: as §1

DIV30 = test system: DIV30
Method in brief: as §1

Dd2 = test system: Dd2
Method in brief: as §1

ECU = test system: ECU
Method in brief: as §1

FAB9 = test system: FAB9
Method in brief: as §1

GB4 = test system: GB4
Method in brief: as §1

HB3 = test system: HB3
Method in brief: as §1

ICS = test system: ICS
Method in brief: as §1

JCK = test system: JCK
Method in brief: as §1

N140 = test system: N140
Method in brief: as §1

P93_24 = test system: P93_24
Method in brief: as §1

P94_40 = test system: P94_40
Method in brief: as §1

PAD = test system: PAD
Method in brief: as §1

PC15 = test system: PC15
Method in brief: as §1

PC26 = test system: PC26
Method in brief: as §1

PC49 = test system: PC49
Method in brief: as §1

SC27B = test system: SC27B
Method in brief: as §1

TAB109 = test system: TAB109
Method in brief: as §1

TAB113 = test system: TAB113
Method in brief: as §1

TAB165 = test system: TAB165
Method in brief: as §1

W2 = test system: W2
Method in brief: as §1

Measured: Potency

Cc1onc(-c2c(F)cccc2Cl)c1C(=O)N[C@@H]1C(=O)N2[C@H]1SC(C)(C)[C@H]2C(=O)O
inactive: all assays above
